A short description of test [1]: Cell Viability - LYMP2-023 (AID 975).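 Also: cells exposed to compound for 24 hours at 37 °C; nearly all actives have a fitted effect of over 55% in size.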 Also: potency is read from the fitted curve at half-maximal effect. In a few lines:
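Concentration-dependent drop in intracellular ATP measures acute cytotoxicity in a human lymphoblastoid line treated for 24 hours in complete culture medium. AC50 values are taken from Hill-equation fits of qHTS data.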

The nature of test [2]: Cell Viability - LYMP2-025 (AID 976).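 Also: cells exposed to compound for 24 h at 37 °C.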 Also: potency is read from the fitted curve at half-maximal effect. The procedure, abridged:
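In qHTS format, LYMP2-025 lymphoblastoid cells in complete culture medium received compound for 24 hr; ATP-based CellTiter-Glo signal gave viability, with AC50 derived by Hill equation.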

A short description of test [3]: Cell Viability - LYMP2-002 (AID 977).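 Also: compound exposure lasted 24 h at 37 °C.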 Also: potency is read from the fitted curve at half-maximal effect. In a few lines:
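Cytotoxicity is scored as concentration-dependent loss of cellular ATP in a human lymphoblastoid line after 24 hr compound treatment at 37 C. AC50 is obtained by modelling concentration-response data with the Hill equation.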

Test [4] can be described thus: Cell Viability - LYMP2-006 (AID 978).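 Also: cells exposed to compound for 24 hours; nearly all actives have a fitted effect of over 60% in size.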 Also: potency is read from the fitted curve at half-maximal effect. The procedure, abridged: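 Cells are seeded at 2500 per well and rested 5 hr at 37 C. Compounds are added across a concentration series for 24 hr at 37 C, after which ATP is quantified by luciferase luminescence.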
Test [5] can be described thus: Cell Viability - LYMP2-007 (AID 979).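 Also: cells exposed to compound for 24 h before reading; nearly all actives have a fitted effect of over 60% in size.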 Also: potency is read from the fitted curve at half-maximal effect. In a few lines: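 Acute toxicity is scored as a concentration-dependent fall in intracellular ATP in human lymphoblastoid cells treated 24 hr at 37 C, measured by luciferase luminescence; Hill-equation modelling yields AC50.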
Test [6] is described as follows: Cell Viability - LYMP2-008 (AID 980). Also: nearly all actives have a fitted effect of over 60% in size. Also: potency is read from the fitted curve at half-maximal effect. In a few lines:
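Acute cytotoxicity is scored as concentration-dependent loss of cellular ATP in a human lymphoblastoid line after 24 hr treatment at 37 C. ATP is quantified by luciferase luminescence.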

Test [7] can be described thus: Cell Viability - LYMP2-010 (AID 981).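 Also: cells exposed to compound for 24 hours at 37 °C; nearly all actives have a fitted effect of over 55% in size.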 Also: potency is read from the fitted curve at half-maximal effect. The procedure, abridged: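 Acute toxicity is scored as a concentration-dependent loss of cellular ATP in human lymphoblastoid cells after 24 hr compound exposure in complete medium. Tetraoctylammonium bromide is the positive control.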
Test [8] can be described thus: Cell Viability - LYMP2-012 (AID 982).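 Also: cellular ATP by luciferase luminescence where a drop means cytotoxicity; cells exposed to compound for one day before reading; nearly all actives have a fitted effect of over 55% in size.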 Also: potency is read from the fitted curve at half-maximal effect.
Test [9] can be described thus: Cell Viability - LYMP2-014 (AID 983).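 Also: cells exposed to compound for 24 h at 37 °C; nearly all actives have a fitted effect of over 50% in size.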 Also: potency is read from the fitted curve at half-maximal effect. In a few lines:
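Decrease in intracellular ATP after 24 hr treatment at 37 C, measured by luciferase luminescence, indicated cytotoxicity. Concentration-response data were fitted with the standard Hill equation to give AC50.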

Test [10] in a line: Cell Viability - LYMP2-016 (AID 984).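 Also: cells exposed to compound for 24 hours at 37 °C; nearly all actives have a fitted effect of over 55% in size.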 Also: potency is read from the fitted curve at half-maximal effect. The procedure, abridged:
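Cells were seeded at 2500 per well and rested 5 hr before a 24 hr compound exposure at 37 C. Viability was then gauged as cellular ATP by luciferase luminescence, with AC50 values fitted to the Hill equation.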

Test [11] can be described thus: Cell Viability - LYMP2-018 (AID 985). Also: nearly all actives have a fitted effect of over 50% in size. Also: potency is read from the fitted curve at half-maximal effect. The procedure, abridged: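 Acute cytotoxicity is scored as a concentration-dependent drop in intracellular ATP after 24 hr exposure of the lymphoblastoid line in complete culture medium, measured by luciferase luminescence. Potency is expressed as AC50 from Hill modelling.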
The nature of test [12]: Cell Viability - LYMP2-020 (AID 986). Also: potency is read from the fitted curve at half-maximal effect. In a few lines: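 Acute cytotoxicity in a human lymphoblastoid line is scored as a concentration-dependent fall in cellular ATP after 24 hr at 37 C in complete medium. The positive control is tetraoctylammonium bromide, and potency is given as Hill-fit AC50.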
A short description of test [13]: Cell Viability - LYMP2-022 (AID 987). Also: nearly all actives have a fitted effect of over 55% in size. Also: potency is read from the fitted curve at half-maximal effect. The procedure, abridged:
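Acute toxicity in a human lymphoblastoid line is scored as decreased intracellular ATP after 24 hr compound treatment at 37 C. ATP is measured by CellTiter-Glo luminescence; curves are fitted with the Hill equation to give AC50.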

The nature of test [14]: Cell Viability - LYMP2-024 (AID 988). Also: nearly all actives have a fitted effect of over 60% in size. Also: potency is read from the fitted curve at half-maximal effect. In a few lines: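 Acute toxicity is measured as concentration-dependent loss of intracellular ATP in a human lymphoblastoid line treated 24 hours at 37 C. Luciferase luminescence quantifies ATP; AC50 values come from standard Hill-equation modelling.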
The nature of test [15]: Cell Viability - LYMP2-026 (AID 989).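 Also: cells exposed to compound for 24 h at 37 °C; nearly all actives have a fitted effect of over 50% in size.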 Also: potency is read from the fitted curve at half-maximal effect. In a few lines:
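Concentration-dependent loss of intracellular ATP in human lymphoblastoid cells after 24 hr at 37 C, quantified by luciferase luminescence. AC50 derived from standard Hill equation.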

Test [16] is described as follows: Cell Viability - LYMP1-002 - Assay at 24 hr (AID 993). Also: potency is read from the fitted curve at half-maximal effect. In a few lines:
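qHTS, LYMP1-002 lymphoblastoid, 24 h cpd, 37 C, CellTiter-Glo ATP luminescence; AC50 via Hill eq.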

The nature of test [17]: Cell Viability - LYMP1-002 - Assay at 40 hr (AID 994). Also: nearly all actives have a fitted effect of over 60% in size. Also: potency is read from the fitted curve at half-maximal effect. The procedure, abridged: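 Viability in the human lymphoblastoid line was measured as intracellular ATP via CellTiter-Glo after 40 hr compound exposure. Tetraoctylammonium bromide served as positive control.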
Test [18] deals with Alpha-galactosidase A (Homo sapiens) (UniProt P06280). Description: Counterscreen for Glucocerebrosidase Inhibitors: qHTS Assay for Human alpha-Galactosidase at pH 4.5 (AID 992). In a few lines:
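Human enzyme (2 nM) with 80 uM 4-methylumbelliferyl alpha-D-galactopyranoside in 50 mM citric acid, 0.005% Tween-20, pH 4.5, 20 min at room temperature. Compounds 0.7 nM–77 uM; fluorescence Ex 365/Em 440 after pH 10 stop; AC50 from Hill fits.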
Background: The purpose of a counterscreen is to sort out artefacts and off-target activity.

The target of test [19] is alpha-glucosidase (Oryza sativa, rice) (UniProt Q653V4). Briefly: Counterscreen for Glucocerebrosidase Inhibitors: qHTS Assay for Rice alpha-Glucosidase at pH 5.0 (AID 997). The procedure, abridged: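 Rice alpha-glucosidase (4 nM final) with 400 uM 4-methylumbelliferyl-alpha-D-glucopyranoside in citrate buffer pH 5.0, 20 min at room temperature, stopped at pH 10; fluorescence 365/440 nm, compounds 0.7 nM–77 uM, AC50 from Hill fits.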

Inconclusive results are not listed. The source made the active and inactive calls. Calls follow the shape of the dose curve; as a rule, active = well fitted curve in the direction sought with a large enough effect; inconclusive = small, poorly fitted or top-dose-only effect, or another doubt; inactive = no such curve, though single readings can be large; an effect the other way counts as inactive or inconclusive.

Sequence of Alpha-galactosidase A (Homo sapiens) (P06280 whole entry, looked up): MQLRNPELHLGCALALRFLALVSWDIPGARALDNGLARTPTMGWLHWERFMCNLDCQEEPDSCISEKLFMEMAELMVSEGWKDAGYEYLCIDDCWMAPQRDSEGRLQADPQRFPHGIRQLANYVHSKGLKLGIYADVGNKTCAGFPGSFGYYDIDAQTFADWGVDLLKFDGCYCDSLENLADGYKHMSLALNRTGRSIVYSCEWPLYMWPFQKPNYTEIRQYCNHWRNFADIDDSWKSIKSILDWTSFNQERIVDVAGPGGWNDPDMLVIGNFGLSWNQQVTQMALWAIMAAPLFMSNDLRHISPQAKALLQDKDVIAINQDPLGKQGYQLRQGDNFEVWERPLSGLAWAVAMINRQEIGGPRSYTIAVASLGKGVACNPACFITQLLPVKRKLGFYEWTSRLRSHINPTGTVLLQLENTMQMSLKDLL

For `Cc1cc(O)ccc1Cl`, the Potency entry in [1], in test [2], in test [3], in test [4], in [5] and in test [6] was “inactive” in each case. Besides, the Potency result in test [7], in test [8], in test [9], in test [10], in [11] and in [12] was “inactive” in each case. For the same molecule, the Potency entry in test [13], in [14], in test [15], in [16] and in [17] was “inactive” throughout.
`Nc1ccc(Cl)cc1N`: the Potency result in [1], in test [2], in test [3], in [4], in [5] and in test [6] was “inactive” in each case. Moreover, the Potency result in [7], in test [8], in [9], in [10], in [11] and in [12] was “inactive” throughout. For the same molecule, the Potency entry in [14], in test [15], in [16] and in test [17] was “inactive” in each case.
Consider `CC(=O)[O][Hg][c]1ccccc1`, for which the Potency in [1] is 1260 nM (active); in test [2], 1260 nM (active); in test [3], 1580 nM (active); in test [4] it was 1580 nM (active); in [5] it was 1000 nM (active); in [6] it was 1260 nM (active). In addition, the Potency was 398 nM (active) in test [7]; 501 nM (active) in test [8]; 1580 nM (active) in [9]; 1000 nM (active) in test [10]; 631 nM (active) in test [11]; 794 nM (active) in test [12]. Further, the Potency in [13] was 501 nM (active); in [14] it was 501 nM (active); in test [15] it was 1260 nM (active); in test [16], 3980 nM (active); in test [17], 3980 nM (active).
Turning to `NC(=NCCC[C@H](N)C(=O)O)N[N+](=O)[O-]`, the result in test [18] and in test [19] was inactive.
For `C=CC(=O)NCNC(=O)C=C`, the Potency entry in test [1], in [2], in test [3], in test [4], in [5] and in [6] was “inactive” throughout. Besides, the Potency entry in [7], in [8], in test [9], in test [10], in test [11] and in test [12] was “inactive” in each case. In addition, the Potency entry in test [13], in test [14], in test [15], in [16] and in [17] was “inactive” each time.
On to `O=[N+]([O-])c1c2ccccc2cc2ccccc12`, for which the Potency entry in [1], in test [2], in test [3], in [4], in test [5] and in [6] was “inactive” each time. Moreover, the Potency entry in test [7], in [8], in test [9], in [10], in [11] and in test [12] was “inactive” in each case. Further, the Potency entry in [13], in [14], in test [15], in test [16] and in test [17] was “inactive” throughout.
As to `CCCCC(CC)COC(=O)c1ccccc1C(=O)OCC(CC)CCCC` (configuration not stated), the Potency result in [1], in test [2], in test [3], in test [4], in test [5] and in [6] was “inactive” each time. Moreover, the Potency entry in test [7], in test [8], in [9], in test [10], in test [11] and in test [12] was “inactive” throughout. Besides, the Potency result in test [13], in [14], in [15], in test [16] and in test [17] was “inactive” in each case.
As for `CN(C)[C@@H]1C(=O)C(C(N)=O)=C(O)[C@@]2(O)C(=O)C3=C(O)c4c(O)cccc4[C@@](C)(O)[C@H]3[C@H](O)[C@@H]12`, the Potency entry in [1], in test [2], in test [3], in test [4], in [5] and in test [6] was “inactive” each time. For the same molecule, the Potency entry in test [7], in test [8], in test [9], in test [10], in test [11] and in test [12] was “inactive” each time. Also, the Potency result in test [13], in test [14], in test [15], in test [16] and in test [17] was “inactive” each time.
On to `CCOP(=O)(NC(C)C)Oc1ccc(SC)c(C)c1` (configuration not stated), for which the Potency result in test [1], in [2], in test [3], in [4], in test [5] and in test [6] was “inactive” in each case. Moreover, the Potency entry in [7], in test [8], in test [9], in [10], in [11] and in [12] was “inactive” each time. For the same molecule, the Potency result in test [13], in [14], in test [15], in [16] and in test [17] was “inactive” throughout.

For the origin of these results see PubChem BioAssay (NCATS).
